Results published in the supplement of paper PMC12494721.
Counter-ions that a name gives are not always drawn.

What was measured:
Conditions in all cases: incubation time: 27 h, anaerobic, 37 °C;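 for the amine columns active = adjusted P below 0.05 in both replicates with a change the same way and a mean fold change under 0.8 or over 1.25; inactive = the rest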
[1] = tested on: Clostridium sporogenes DSM 1664; assay: growth (OD595) fold change vs plate DMSO controls (fold change (ratio)); higher = more growth
In short: (§1)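 The reported measure is growth: the fold change against the median of DMSO controls on the plate. Absorbance at 595 nm from anaerobic 96-well mGAM cultures grown for 27 h at 37 °C was blank-subtracted, corrected for background with 20 µM compound solutions in water, and converted to OD with a calibration factor of 5. Fold changes above 1.5 appear as NA, and values are the mean of 2 biological replicates.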

[2] = tested on: Escherichia coli IAI1; assay: as above
In short: as §1

[3] = tested on: Klebsiella aerogenes DSM 30053; assay: as above
In short: as §1

[4] = tested on: Ruminococcus gnavus DSM 108212; assay: as above
In short: as §1

[5] = tested on: Klebsiella aerogenes DSM 30053; assay: fold change of Histamine concentration vs plate DMSO controls (fold change (ratio)); higher = more amine produced, active = hit call of the paper (significant change in both replicates, either direction)
In short: (§2)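 Anaerobic mGAM cultures of four gut bacterial strains were grown at 37 °C for 27 h in 80 µL wells, starting at OD 0.1 before 1:1 dilution. Compounds were at 20 µM final (sweeteners 50 µM). Whole cultures were extracted with cold acetonitrile/methanol containing 0.1% formic acid and centrifuged. Amines were quantified by LC–triple-quadrupole MS (dynamic MRM) against external calibration curves and drift-corrected within batch. Each value is the fold change versus plate DMSO controls, averaged over 2 biological replicates.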

[6] = tested on: Clostridium sporogenes DSM 1664; assay: fold change of Tryptamine concentration vs plate DMSO controls (fold change (ratio)); higher = more amine produced, active = hit call of the paper (significant change in both replicates, either direction)
In short: as §2

[7] = tested on: Ruminococcus gnavus DSM 108212; assay: as above
In short: as §2

[8] = tested on: Escherichia coli IAI1; assay: fold change of Putrescine concentration vs plate DMSO controls (fold change (ratio)); higher = more amine produced, active = hit call of the paper (significant change in both replicates, either direction)
In short: as §2

[9] = tested on: Klebsiella aerogenes DSM 30053; assay: as above
In short: as §2

[10] = tested on: Escherichia coli IAI1; assay: fold change of Cadaverine concentration vs plate DMSO controls (fold change (ratio)); higher = more amine produced, active = hit call of the paper (significant change in both replicates, either direction)
In short: as §2

[11] = tested on: Klebsiella aerogenes DSM 30053; assay: as above
In short: as §2

[12] = tested on: Ruminococcus gnavus DSM 108212; assay: fold change of 2-Phenylethylamine concentration vs plate DMSO controls (fold change (ratio)); higher = more amine produced, active = hit call of the paper (significant change in both replicates, either direction)
In short: as §2

Row | Structure (SMILES) | growth [1] | growth [2] | growth [3] | growth [4] | fold change of Histamine concentration [5] | fold change of Tryptamine concentration [6] | fold change of Tryptamine concentration [7] | fold change of Putrescine concentration [8] | fold change of Putrescine concentration [9] | fold change of Cadaverine concentration [10] | fold change of Cadaverine concentration [11] | fold change of 2-Phenylethylamine concentration [12]
1 | CCC(=O)c1c(O)cc(O)cc1O [Flopropione] (20 µM) | 0.955 | 1.01 | 0.997 | 0.986 | 1.01 (inactive) | 1 (inactive) | 0.927 (inactive) | 1 (inactive) | 1.01 (inactive) | 1 (inactive) | 1 (inactive) | 0.896 (inactive)
2 | CNCCCC1c2ccccc2C=Cc2ccccc21 [Protriptyline hydrochloride] (20 µM) | 0.921 | 1.01 | 0.958 | 0.968 | 1.02 (inactive) | 1.12 (inactive) | 0.848 (inactive) | 1.17 (inactive) | 1.02 (inactive) | 1.12 (inactive) | 0.998 (inactive) | 0.829 (inactive)
3 | CC1=C(/C=C/C(C)=C/C=C/C(C)=C/C(=O)O)C(C)(C)CCC1 [Retinoic acid] (20 µM) | 1.05 | 0.973 | 1.1 | 1.04 | 0.947 (inactive) | 1.03 (inactive) | 1.03 (inactive) | 1.01 (inactive) | 1.02 (inactive) | 0.989 (inactive) | 1.01 (inactive) | 0.997 (inactive)
4 | C#Cc1cccc(Nc2ncnc3cc(OCCOC)c(OCCOC)cc23)c1 [Erlotinib] (20 µM) | 0.903 | 0.969 | 1.01 | 0.842 | 1.05 (inactive) | 1 (inactive) | 1.02 (inactive) | 0.987 (inactive) | 1.04 (inactive) | 1.02 (inactive) | 1.01 (inactive) | 1.05 (inactive)
5 | COCCCOc1cc(C[C@@H](C[C@H](N)[C@@H](O)C[C@H](C(=O)NCC(C)(C)C(N)=O)C(C)C)C(C)C)ccc1OC [Aliskiren hemifumarate] (20 µM) | 1.02 | 0.992 | 1 | 0.808 | 1.06 (inactive) | 1 (inactive) | 1.04 (inactive) | 1 (inactive) | 1.02 (inactive) | 1 (inactive) | 0.987 (inactive) | 1.05 (inactive)
6 | NC(=O)OCC(COC(N)=O)c1ccccc1 [Felbamate] (20 µM) | 1.07 | 0.986 | 0.988 | 0.902 | 0.989 (inactive) | 1.02 (inactive) | 1.05 (inactive) | 1 (inactive) | 0.993 (inactive) | 1.05 (inactive) | 0.985 (inactive) | 1.07 (inactive)
7 | C[N+](C)(C)CCCCCC[N+](C)(C)C [Hexamethonium dibromide dihydrate] (20 µM) | 0.959 | 0.998 | 1 | 0.892 | 1.02 (inactive) | 1.02 (inactive) | 1.03 (inactive) | 1.04 (inactive) | 0.982 (inactive) | 0.984 (inactive) | 1 (inactive) | 1.01 (inactive)
8 | O=C1[C@H]2CCCC[C@H]2C(=O)N1CCCCN1CCN(c2nsc3ccccc23)CC1 [Perospirone hydrochloride] (20 µM) | 1.12 | 0.968 | 1.01 | 1.32 | 0.986 (inactive) | 1.02 (inactive) | 0.767 (inactive) | 0.989 (inactive) | 1.01 (inactive) | 1.03 (inactive) | 1.02 (inactive) | 0.819 (inactive)
9 | Clc1ccc(CO/N=C(\Cn2ccnc2)c2ccc(Cl)cc2Cl)c(Cl)c1 [Oxiconazole nitrate] (20 µM) | 0.912 | 0.995 | 0.981 | 0.321 | 1.02 (inactive) | 0.91 (inactive) | 0.351 (active) | 1.04 (inactive) | 1.05 (inactive) | 1.03 (inactive) | 1.07 (inactive) | 0.629 (inactive)
10 | CC(C)(C#N)c1cc(Cn2cncn2)cc(C(C)(C)C#N)c1 [Anastrozole] (20 µM) | 0.911 | 1.16 | 1.01 | 1.02 | 1.02 (inactive) | 1.11 (inactive) | 1.09 (inactive) | 1.06 (inactive) | 0.954 (inactive) | 1.01 (inactive) | 0.994 (inactive) | 1.1 (inactive)
11 | O=C(O)Cc1ccccc1Oc1ccc(Cl)cc1Cl [Fenclofenac] (20 µM) | 0.896 | 1.02 | 0.998 | 1 | 1.01 (inactive) | 0.984 (inactive) | 1.02 (inactive) | 1.02 (inactive) | 1.01 (inactive) | 0.999 (inactive) | 1.01 (inactive) | 1.07 (inactive)
12 | Clc1ccc2c(c1)CCc1cccnc1C2=C1CCNCC1 [Desloratadine] (20 µM) | 0.922 | 0.981 | 0.992 | 0.972 | 1.07 (inactive) | 1.11 (inactive) | 0.962 (inactive) | 1 (inactive) | 1.01 (inactive) | 0.976 (inactive) | 0.987 (inactive) | 1.02 (inactive)
